# Test results from PubChem BioAssay.
# Active and inactive are the calls of the source. Unless noted, no rule for the calls is given here.
# How the values were obtained:
# [1] = A549 cell viability effects, profiling panel, calcein-AM fluorescence, 48 h, basal (AID 1162); details: higher = more signal; also: test concentration not given here
# [2] = adipocyte viability effects, profiling panel, cell-based, 3T3-L1 adipocytes, calcein-AM fluorescence, 48 h, basal (AID 1163); details: 3T3-L1 adipocytes viability, higher = more signal; also: test concentration not given here
# [3] = HepG2 cell viability effects, profiling panel, calcein-AM fluorescence, 48 h, basal (AID 1164); details: higher = more signal; also: test concentration not given here
# [4] = MM1S cell viability effects, profiling panel, calcein-AM fluorescence, 48 h, basal (AID 1165); details: higher = more signal;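 also: viability of MM1S multiple myeloma cells under basal unstimulated conditions; test concentration not given here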
# [5] = basal RPMI8226 viability, no added stimulus, profiling panel, cell-based, calcein-AM fluorescence, 48 h, PK04 Diversity Set (AID 1166); details: RPMI8226 myeloma viability, higher = more signal;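 also: cells grown under basal conditions without added stimulus; test concentration not given here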
# [6] = basal HepG2 mitochondrial membrane potential changes, profiling panel, cell-based, JC-1 fluorescence, 24 h, 100 nL compound (AID 1167); details: higher = more signal; also: test concentration not given here
# [7] = basal 3T3-L1 adipocyte mitochondrial potential changes, profiling panel, cell-based, JC-1 fluorescence, 3T3-L1 adipocytes, 24 h, 100 nL compound (AID 1168); details: JC-1 mitochondrial fluorescence, higher = more signal, called active from +8 up or from −8 down; also: test concentration not given here
# [8] = basal RPMI8226 mitochondrial membrane potential changes, profiling panel, cell-based, JC-1 fluorescence, 24 h, 100 nL compound (AID 1169); details: RPMI8226 myeloma, JC-1 mitochondrial potential fluorescence, higher = more signal; also: test concentration not given here
# [9] = basal MM1S mitochondrial membrane potential changes, profiling panel, cell-based, JC-1 fluorescence, 24 h, 100 nL compound (AID 1170); details: higher = more signal; also: test concentration not given here
# [10] = A549 lung cancer cell viability effects, profiling panel, resazurin fluorescence, 24 h, PK04 Diversity Set (AID 1171); details: higher = more signal, called active from +8 up or from −8 down; also: test concentration not given here
# [11] = HepG2 liver cancer cell viability effects, profiling panel, resazurin fluorescence, 24 h, PK04 Diversity Set (AID 1172); details: higher = more signal; also: test concentration not given here
# [12] = basal S. cerevisiae growth modulation, no modifier, primary screen, OD600, strain BY4716, 24 h, basal condition (AID 1173); details: OD600, 24 h, higher = more signal, called active from +8 up or from −8 down
# [13] = MM1S myeloma cell viability, profiling panel, resazurin fluorescence, basal, 24 h, PK04 Diversity Set (AID 1174); details: higher = more signal, called active from +8 up or from −8 down;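 also: MM1S multiple myeloma cell line; test concentration not given here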
# [14] = target: Dihydroorotate dehydrogenase (quinone), mitochondrial (Plasmodium falciparum (isolate 3D7)) (UniProt Q08210); assay: PfDHODH enzyme inhibitors, primary screen, biochemical, C-terminal His tag, absorbance 600 nm (AID 1175); details: DCIP absorbance 600 nm, higher = more signal, called active from +8 up or from −8 down;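 also: recombinant parasite enzyme with a five histidine tag at its C terminus; test concentration not given here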
# [15] = P. aeruginosa biofilm formation inhibitors, primary screen, strain PAO1, LB-PBS medium, absorbance 600 nm (AID 1176); also: test concentration not given here; details: P. aeruginosa PAO1 growth/biofilm, A600, 12 h; higher = more signal
# [16] = S. cerevisiae RM11-1a growth modifiers, primary screen, strain RM11-1a, OD600, basal, 24 h (AID 1177); details: OD600, 24 h, higher = more signal, called active from +8 up or from −8 down;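 also: cultures grown under basal conditions with no added stressor; test concentration not given here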
# [17] = E. coli acrAB mutant growth effects, primary screen, E. coli filamentation inducers, strain DRC39, OD650, 24 h (AID 1178); details: higher = more signal, called active from +8 up or from −8 down;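 also: growth measured as culture turbidity by optical density at 650 nm; test concentration not given here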
# [18] = E. coli acrAB mutant growth effects, primary screen, E. coli filamentation inducers, strain DRC39, OD650, 48 h (AID 1179);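 also: screen aims at cell division blockers that make cells filament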; details: E. coli DRC39 delta-acrAB growth, higher = more signal, called active from +8 up or from −8 down
# [19] = RPMI8226 myeloma cell viability, profiling panel, resazurin fluorescence, basal, 24 h, PK04 Diversity Set (AID 1180); details: higher = more signal;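 also: RPMI8826 multiple myeloma cell line at 5000 cells per well; test concentration not given here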
# [20] = target: E3 ubiquitin-protein ligase XIAP (Homo sapiens) (UniProt P98170); assay: XIAP binders, primary screen, biophysical, small-molecule microarray, fluorescence 635 nm (AID 1181); details: small-molecule microarray binding, higher = more signal;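 also: score merges 667 nm emission and signal to noise over triplicate slides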
# Chain of E3 ubiquitin-protein ligase XIAP (Homo sapiens) (P98170 whole entry, looked up): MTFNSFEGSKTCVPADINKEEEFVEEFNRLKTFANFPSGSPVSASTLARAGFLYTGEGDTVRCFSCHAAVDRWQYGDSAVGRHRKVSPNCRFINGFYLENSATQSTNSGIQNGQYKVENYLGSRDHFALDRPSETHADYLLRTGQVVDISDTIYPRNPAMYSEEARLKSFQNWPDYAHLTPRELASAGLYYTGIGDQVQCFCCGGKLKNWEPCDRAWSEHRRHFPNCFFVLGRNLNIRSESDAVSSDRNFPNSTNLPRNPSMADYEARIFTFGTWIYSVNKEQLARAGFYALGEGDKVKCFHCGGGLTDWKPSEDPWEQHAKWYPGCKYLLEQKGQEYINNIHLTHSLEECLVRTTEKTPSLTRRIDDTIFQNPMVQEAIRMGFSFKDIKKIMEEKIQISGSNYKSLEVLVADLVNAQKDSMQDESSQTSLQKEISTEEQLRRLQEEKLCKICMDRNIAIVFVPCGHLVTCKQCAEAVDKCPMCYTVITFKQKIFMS
# Chain of Dihydroorotate dehydrogenase (quinone), mitochondrial (Plasmodium falciparum (isolate 3D7)) (Q08210 whole entry, looked up): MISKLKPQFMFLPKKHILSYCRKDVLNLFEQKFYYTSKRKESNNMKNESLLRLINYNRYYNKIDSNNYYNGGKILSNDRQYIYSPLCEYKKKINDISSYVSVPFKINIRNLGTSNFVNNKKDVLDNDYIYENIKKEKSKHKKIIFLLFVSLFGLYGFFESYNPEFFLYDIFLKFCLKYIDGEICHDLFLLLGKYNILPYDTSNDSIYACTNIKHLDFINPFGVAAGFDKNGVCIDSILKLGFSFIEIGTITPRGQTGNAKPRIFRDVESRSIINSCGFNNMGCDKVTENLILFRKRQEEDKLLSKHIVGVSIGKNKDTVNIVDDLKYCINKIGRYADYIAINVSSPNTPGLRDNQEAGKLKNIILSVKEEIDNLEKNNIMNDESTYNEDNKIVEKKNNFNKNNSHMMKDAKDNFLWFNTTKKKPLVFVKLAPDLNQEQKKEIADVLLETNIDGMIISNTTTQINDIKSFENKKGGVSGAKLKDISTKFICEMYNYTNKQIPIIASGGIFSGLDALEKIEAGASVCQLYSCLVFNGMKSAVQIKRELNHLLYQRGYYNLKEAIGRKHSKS
SMILES,z-score [1],z-score [2],z-score [3],z-score [4],z-score [5],z-score [6],z-score [7],z-score [8],z-score [9],z-score [10],z-score [11],z-score [12],z-score [13],composite z-score [14],z-score [15],z-score [16],z-score [17],z-score [18],z-score [19],composite z-score [20]
Cn1c(=O)n2n(c1=O)[C@H]1[C@H](O)[C@@H]3O[C@@H]3C(=O)[C@H]1CC2,0.365,-0.137,0.902,-0.382,0.308,0.45,0.194 (inactive),0.731,0.0623,-0.495 (inactive),-0.12,0.243 (inactive),-0.871 (inactive),0.438 (inactive),-0.343 (inactive),0.723 (inactive),0.463 (inactive),0.166 (inactive),-0.52,0.0799
CCOC(=O)NN=C1C[C@@H](O)[C@@H](O)[C@@H]2[C@@H]3C(=O)N(Cc4ccc5c(c4)OCO5)C(=O)[C@@H]3CC[C@H]12,-0.257,-0.132,0.473,0.457,-0.0903,-0.268,-0.754 (inactive),0.386,-1.34,-0.027 (inactive),0.514,0.923 (inactive),-0.343 (inactive),0.005 (inactive),-0.981 (inactive),0.169 (inactive),0.298 (inactive),0.19 (inactive),0.3,-0.0294
CC[C@@H](c1ccccc1)n1c(=O)n2n(c1=O)[C@H]1[C@H](O)[C@@H]3O[C@@H]3C(=NOC[C@@H](O)COCc3ccco3)[C@H]1CC2,-0.335,-0.193,-0.378,-0.0533,-0.736,-1.44,-0.368 (inactive),-0.465,0.432,0.0367 (inactive),-0.466,0.626 (inactive),-0.617 (inactive),-0.337 (inactive),-0.613 (inactive),-1.11 (inactive),0.243 (inactive),0.047 (inactive),-0.257,-0.117
COC(=O)CC=C[C@@H](C)[C@H](OCc1cccc(-c2ccccc2)c1)C1CCCCC1,0.687,-0.328,-0.0634,-1.92,-0.771,-0.579,0.57 (inactive),-0.165,-0.172,0.2 (inactive),-0.307,-0.0348 (inactive),0.45 (inactive),-3.69 (inactive),-0.409 (inactive),1.82 (inactive),-0.933 (inactive),-0.661 (inactive),0.403,-0.267
Cc1ccc(S(=O)(=O)OC[C@H]2CN3[C@H](c4ccc(Br)cc4)[C@@H](C)CC[C@H]3C(=O)O2)cc1,0.602,-0.744,0.62,-0.0638,-0.75,0.914,0.555 (inactive),-0.103,0.222,0.683 (inactive),0.794,-9.35 (active),0.648 (inactive),-0.303 (inactive),1.29 (inactive),-1.42 (inactive),1.31 (inactive),0.618 (inactive),0.521,0.201
CCOC(=O)[C@H](CC(C)C)NC(=O)CCC1CC(OC(=O)NCc2ccc3c(c2)OCO3)CC2(CCCC(COC(=O)NCc3cccc(C(F)(F)F)c3)O2)O1 (stereo not given in full),0.112,0.214,-0.503,0.0777,-3.36,1.85,-0.176 (inactive),0.525,-0.412,-0.175 (inactive),-0.54,0.3 (inactive),0.639 (inactive),0.0645 (inactive),-0.0691 (inactive),0.683 (inactive),-0.718 (inactive),-0.0974 (inactive),0.328,-0.148
C[C@H]1Cc2c(COc3ccccc3)nc3c(c2CO1)CN(CCOc1ccccc1)CC3,1.05,0.175,0.93,-0.125,-0.517,2.33,0.678 (inactive),-0.041,0.184,-0.0515 (inactive),-0.503,-3.09 (inactive),0.598 (inactive),-0.555 (inactive),1.69 (inactive),-0.466 (inactive),1.52 (inactive),0.996 (inactive),0.961,-0.0767
Cc1ccc(S(=O)(=O)N[C@@H]2COC(=O)[C@@H](C)COC(=O)CC=C[C@H]2C)cc1,-0.168,0.996,0.617,0.0281,0.587,0.0622,-0.396 (inactive),0.62,0.743,0.0709 (inactive),0.0896,0.426 (inactive),0.258 (inactive),0.264 (inactive),-0.413 (inactive),1.02 (inactive),0.155 (inactive),-0.73 (inactive),-0.0722,0.214
CCc1cc2c(nc1CC)CCN(CCC(C)=NO[C@@H](C)c1cn([C@H](CO)Cc3ccccc3)nn1)C2,0.669,0.367,1.8,0.73,0.18,2.44,0.254 (inactive),-0.279,-0.525,0.0367 (inactive),-0.301,-0.841 (inactive),-1.79 (inactive),-1.3 (inactive),-0.218 (inactive),0.804 (inactive),0.294 (inactive),0.67 (inactive),0.659,-0.0602
CCOC(=O)[C@H](Cc1ccccc1)NC(=O)CCC1CC(OC(=O)NCc2cccc3ccccc23)CC2(CCCC(COC(=O)NCc3cccc(C(F)(F)F)c3)O2)O1 (stereo not given in full),1.84,-0.244,1.14,-0.709,0.607,3.94,0.918 (inactive),-0.284,-0.868,-0.106 (inactive),-0.256,-0.168 (inactive),0.415 (inactive),-0.873 (inactive),0.675 (inactive),0.473 (inactive),0.213 (inactive),-0.215 (inactive),-0.573,0.158
C#CCCCON=C1C[C@@H](O)[C@@H](O)[C@@H]2[C@@H]3C(=O)N(Cc4ccccc4)C(=O)[C@@H]3CC[C@@H]12,0.307,-0.198,-0.732,-0.488,0.199,0.793,0.89 (inactive),-0.323,-0.467,0.37 (inactive),0.71,-0.878 (inactive),0.736 (inactive),-1.23 (inactive),-0.601 (inactive),-0.0952 (inactive),0.777 (inactive),1.2 (inactive),0.886,-0.267
COC(=O)[C@@H]1CC[C@H](C)[C@@H](c2ccc(C)cc2)N1C(=O)c1ccc(C=NO[C@H](C)c2cn([C@@H]3COC[C@H]3O)nn2)cc1,0.278,-1.16,-0.482,0.673,-0.486,-1.12,-0.579 (inactive),-0.916,-0.985,0.339 (inactive),-0.324,-0.225 (inactive),-0.943 (inactive),0.0465 (inactive),0.289 (inactive),1.17 (inactive),0.879 (inactive),0.246 (inactive),-0.798,0.199
C[C@@H](c1ccccc1)N1C(=O)[C@H]2[C@H]3[C@H](O)[C@H](O)CC(=NOCc4ccccc4)[C@H]3CC[C@H]2C1=O,0.654,-0.602,-0.159,0.503,0.13,0.879,0.925 (inactive),0.00496,-1.55,-0.428 (inactive),-0.137,-0.18 (inactive),-1.03 (inactive),-0.964 (inactive),-0.179 (inactive),0.783 (inactive),0.273 (inactive),1.12 (inactive),0.76,-0.184
CCOC(=O)[C@H](Cc1ccccc1)NC(=O)CCC1CC(OC(=O)NCc2cccc3ccccc23)CC2(CCCC(COC(=O)NCCC(C)C)O2)O1 (stereo not given in full),0.509,-0.0617,-0.166,0.389,0.302,-0.433,-0.133 (inactive),-0.758,-0.121,1.32 (inactive),1.15,-1.07 (inactive),1.3 (inactive),-0.619 (inactive),0.238 (inactive),-0.886 (inactive),-0.427 (inactive),0.319 (inactive),1.82,0.0867
CCC(=O)[C@@]1(O)C(=O)N2C(=C3C(=O)OCC[C@@H]31)N(Cc1ccccc1)C(C)=C(C(=O)OC)[C@H]2c1ccccc1,-0.0783,-1.09,0.237,-0.184,0.596,-0.255,-0.0375 (inactive),-0.179,0.676,-0.342 (inactive),-0.207,-0.235 (inactive),0.327 (inactive),-1.41 (inactive),0.936 (inactive),0.273 (inactive),0.533 (inactive),-0.247 (inactive),-0.557,-0.175
CC(C)(C)N1C(=O)[C@H]2[C@H]3[C@H](O)C=CC(=O)[C@@H]3CC[C@H]2C1=O,-0.269,0.815,0.282,0.326,0.311,0.102,-0.211 (inactive),-0.0172,1.19,0.0796 (inactive),0.136,1.48 (inactive),0.469 (inactive),0.237 (inactive),-0.118 (inactive),0.846 (inactive),-0.278 (inactive),-0.231 (inactive),0.467,-0.102
CC1O[C@H]2C3=C(C(=O)[C@@H]4O[C@@H]4[C@H]3O)[C@@H]1C1[C@@H](C)OC=C3[C@H](O)C4O[C@@H]4C(=NOCc4ccccc4)[C@]312 (stereo not given in full),-0.434,0.145,-1.65,-3.58,-3.71,-2.66,0.435 (inactive),-0.856,-2.28,-0.989 (inactive),-1.04,-0.456 (inactive),-4.85 (inactive),0.0953 (inactive),-0.364 (inactive),0.543 (inactive),0.158 (inactive),-0.123 (inactive),-2.84,0.215
